Measurements: PubChem BioAssay (NCATS)
Results filed as inconclusive are left out. Activity calls are given as the source filed them. Calls come from the whole dose curve; as a rule, active = well fitted cell-killing curve with a large enough effect; inconclusive = small, poorly fitted or top-dose-only effect, or effect the other way; inactive = no such curve, though single readings can be large or run the other way.

Assay: Viability qHTS for spleen associated tyrosine kinase inhibitor (SYKi) drug resistant MV4-11 cells (AID 1963824); note: nearly all actives have a fitted effect of over 35% in size
Conditions: SYKi-resistant MV4-11 viability, CellTiter-Glo, 72 h; series mostly up to 45 µM; viability, % of control: at the top concentration
Procedure, shortened: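 SYK inhibitor-resistant MV4-11 AML cells, 500 per well, added to predispensed compounds and incubated 72 hr at 37 C, 5% CO2. Viability measured by CellTiter-Glo luminescence after 10 min at room temperature.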
Potency is the fitted concentration of half-maximal effect.

| Structure (SMILES) | Potency | viability, % of control |
| --- | --- | --- |
| COc1ccccc1NC(=O)Nc1ccc2ccccc2c1 | 20.6 µM (active) |  |
| CC(=O)Nc1nc(C)c(-c2nc(N3CCCC(O)C3)no2)s1 (stereo unspecified) | 16.4 µM (active) |  |
| Cc1ccccc1C(=O)Nc1ccc(C(=O)N2CCC[C@@H](O)c3cc(Cl)ccc32)c(C)c1 | 20.6 µM (active) |  |
| CC(=O)O[C@@H]1[C@@H](OC(C)=O)[C@H](C)O[C@@H](O[C@H]2[C@@H]3C=CO[C@@H](O[C@@H]4O[C@H](CO)[C@@H](O)[C@H](O)[C@H]4O)[C@@H]3[C@@]3(CO)O[C@@H]23)[C@@H]1OC(=O)/C=C/c1ccccc1 | 6.11 µM (active) |  |
| COc1cc(O)c2c(c1)/C=C/C[C@H](O)[C@H](O)C(=O)/C=C\C[C@H](C)OC2=O | 0.259 µM (active) |  |
| C=C(CO)C(=O)O[C@H]1C[C@@]23O[C@@H]2CC/C(=C/[C@H]2OC(=O)C(=C)[C@H]12)CO[C@H]3O | 11.4 µM (active) |  |
| COC1CC(O[C@H]2CC[C@@]3(C)C(=CC[C@]4(O)C3[C@H](O)[C@@H](O)[C@]3(C)[C@@H]([C@H](C)O)CC[C@@]34O)C2)OC(C)C1OC1CC(OC)C(OC2CC(OC)C(OC3OC(C)C(OC4OC(CO)C(O)C(O)C4O)C(OC)C3O)C(C)O2)C(C)O1 (stereo partly specified) |  | 76.2% [at 9.25 µM] (inactive) |
| C=C1C[C@@]23CCC4[C@@](C)(CCC[C@@]4(C)C(=O)OC)C2CC[C@@H]1C3 (stereo partly specified) | 6.4 µM (active) |  |
| CC(=O)C1=C(O)C2c3c[nH]c4cccc(c34)CC2C(C)(C)N(C)C1=O (stereo unspecified) | 23.1 µM (active) |  |
| CC1OC(O[C@H]2[C@@H](O)C[C@@]3(C)C([C@H](O)C[C@]4(C)C3CC=C3C5CC(C)(C)CC[C@]5(C(=O)OC5OC(CO)C(O)C(O)C5OC5OCC(OC6OCC(OC7OCC(O)C(O)C7O)C(O)C6O)C(OC6OCC(O)(CO)C6O)C5O)CC[C@]34C)[C@]2(C)CO)C(O)C(O)C1O (stereo partly specified) |  | 97% [at 9.25 µM] (inactive) |
| O=C(Nc1ccc(S(=O)(=O)Nc2nccs2)cc1)c1cc(-c2ccccc2)nc2ccccc12 | 16.4 µM (active) |  |
| CN(CCOc1ccc(-c2ccc3c(c2)OCO3)cc1C(C)(C)C)CC(=O)O | 16.6 µM (active) |  |
| CC(C)(C)c1ccc(C(=O)Nc2cc(Cl)c(Br)cc2C(=O)O)cc1 | 16.4 µM (active) |  |
| Cc1noc2c1-c1ccccc1C(c1ccc(Cl)cc1)=N[C@H]2CC(N)=O | 0.332 µM (active) |  |
| CC[C@H](C)/C=C(C)/C=C/C1=CC2=C(Cl)C(=O)[C@](C)(O)[C@H](OC(C)=O)[C@H]2CO1 | 7.18 µM (active) |  |
| COc1ccccc1-c1nc(SCC(=O)Nc2ccc(C)c(C)c2)n[nH]1 | 16.4 µM (active) |  |

| Structure (SMILES) | Potency | viability, % of control |
| --- | --- | --- |
| C=C(C)[C@@]1(O)C[C@@]2(C)C(=CC1=O)CC[C@@H](O)[C@@H]2C |  | 78% (inactive) |
| C/C=C(/C)C(=O)OC1C=C2C3C(C)C(C)C(OC(=O)C(C)C(C)O)CC3(C)CCC2(C)C2(C)CC(OC(C)=O)C3C(C)(C)C(O)C(=O)CC3(C)C12 (stereo unspecified) | 4.32 µM (active) |  |
| Cc1cc(N)c2ccccc2[n+]1CCCCCCCCCC[n+]1c(C)cc(N)c2ccccc21 | 0.58 µM (active) |  |
| Nc1ncnc2n[nH]c(Nc3ccc(F)cc3)c12 | 6.51 µM (active) |  |
| C=C(C)C(=O)OC1C(OC(C)=O)/C(C=O)=C\CC/C(CO)=C/C2OC(=O)C(=C)C21 (stereo unspecified) | 2 µM (active) |  |
| CC(C)Oc1ccc(-c2cnc3c(-c4ccnc5ccccc45)cnn3c2)cc1 | 4.11 µM (active) |  |
| CC(Oc1cc(-n2cnc3ccc(CN4CCN(C)CC4)cc32)sc1C(N)=O)c1ccccc1C(F)(F)F (stereo unspecified) | 0.461 µM (active) |  |
| C#C[C@]1(O)CC[C@H]2[C@@H]3CCC4=C/C(=N/O)CC[C@@H]4[C@H]3CC[C@@]21CC | 25.9 µM (active) |  |
| Cc1ccccc1-c1cc(N2CCN(C)CC2)ncc1N(C)C(=O)C(C)(C)c1cc(C(F)(F)F)cc(C(F)(F)F)c1 |  | 69% (inactive) |
| CCN(CC)CCOCCOC(=O)C(CC)(CC)c1ccccc1 | 23.1 µM (active) |  |
| COCC(=O)NC/C=C/c1ccc2ncnc(Nc3ccc(Oc4ccc(C)nc4)c(C)c3)c2c1 | 9.2 µM (active) |  |
| Nc1nc(-c2nn(Cc3ccccc3F)c3ncccc23)ncc1C1CC1 | 1.32 µM (active) |  |
| CC(C)CC(=O)n1cc(C(N)=O)c(=O)cc1C(O)c1ccccc1 (stereo unspecified) |  | 84.5% (inactive) |
| CC(CNS(=O)(=O)C(C)C)c1ccc(-c2ccc(C#N)cc2)cc1 (stereo unspecified) | 2.59 µM (active) |  |
| C=C1C(=O)OC2CC(C)C(CCC(C)O)=CCC12 (stereo unspecified) | 7.31 µM (active) |  |
